Screens (PubChem BioAssay)
A selection: hits, their analogues and other compounds. The true share with any hit is near 3.8%.
TGFb SMAD3 inh: inhibitors of TGF-b signaling | HepG2 CAGA-GFP TGF-b/SMAD3 reporter, GFP fluorescence, 18 h; TGF-beta stimulated, 500 pg/mL final | Potency, µM (highest dose often 46.1 µM), inactives show top-dose activity, negative = inhibition, most hits filed as inhibitors | 410,000 tested, 1.2% active | AID 588855; note: % is set by controls: 0 for no effect and ±100 for the full control effect; nearly all actives have a fitted effect of over 65% in size
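Inhibition was scored as loss of TGF-beta-induced (500 pg/mL final, 18 hours, 37 degrees C) GFP in HEPG2 cells carrying a CAGA-GFP reporter, in DMEM with 1% FBS. Well GFP was summed per cell; Activity was normalised to unstimulated and stimulated DMSO wells, then concentration-response fitting.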
A549 tox: counter-screen for Nrf2 inhibitors: cytotoxicity in A549 cells | 390,000 tested, 0.16% active | A549 ARE-Fluc cells, CellTiter-Fluor viability, 18-24 h | AID 504648 | Potency, µM (doses to about 46 µM), inactives show at the highest dose activity change, negative = cytotoxicity, most hits filed as inhibitors; note: % is set by controls: 0 for no effect and ±100 for the full control effect
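A549 ARE-Fluc cells in 5% FBS OPTI-MEM, 5000 cells/well, rested 2 h then exposed to compounds in concentration-response for 18-24 h at 37 °C. Viability by CellTiter-Fluor fluorescence (Ex 405/Em 525) after 30 min; luciferase luminescence (BugLite, 15 min, RT) read afterwards.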
Nrf2 block: blocks Nrf2 signaling; A549 ARE-Fluc reporter, luciferase luminescence, 18-24 h; 360,000 tested, 2.1% active; Potency, µM (top dose mostly 46 µM), without a hit: at the highest dose activity change, negative = inhibition, usual class: inhibitors; note: % is set by controls: 0 for no effect and ±100 for the full control effect; nearly all actives have a fitted effect of over 60% in size
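Reporter: ARE-Fluc in A549. Exposure: 18-24 h, 37 °C, 5% CO2, 5% FBS OPTI-MEM. Readouts: fluorescent cytotoxicity (CellTiter-Fluor), then luminescent Nrf2 signal after BugLite.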
S2 tox: reduces viability in counter-screen for ATXN expression inhibitors | 400,000 tested, 0.49% active | Potency, µM (top dose mostly 56.7 µM), usual class: cytotoxic | AID 651635 | S2 cells (HEK-293 line with an ATXN2-luciferase reporter) viability, CellTiter-Fluor protease fluorescence, 24 h; note: nearly all actives have a fitted effect of over 40% in size
HepG2 viability: HepG2 cytotoxicity, counter-screen for TGF-b inhibitors; HepG2 CAGA-GFP viability, ATP luminescence, 18 h; Potency, µM (top dose mostly 46.1 µM), for the others: top-dose activity change, negative = cytotoxicity, usual class: cytotoxic; AID 588856; 410,000 tested, 0.76% active
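CellTiter-Glo luminescence gave cytotoxicity after 18 hours at 37 degrees C. The cells were HepG2 CAGA-GFP in 1% FBS DMEM, stimulated with 500 pg/mL TGF-beta after compound addition. %Activity was normalised to no-cell wells (complete cell-killing) and DMSO (no toxicity), and curves were fitted and classified.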
ATXN2 expr inh: inhibitors of ATXN2 expression; HEK-293 ATXN2-luciferase reporter, luminescence, 24 h; Potency, µM (top dose mostly 57 µM), inactives show at the top dose activity change, negative = inhibition, usual class: inhibitors; 360,000 tested, 0.72% active; AID 1745845; note: % is set by controls: 0 for no effect and ±100 for the full control effect; nearly all actives have a fitted effect of over 55% in size
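ATXN2-luciferase reporter cells (luciferase flanked by upstream and downstream ATXN2 gene portions) were treated 24 h at 37 °C with compounds at up to 57 uM. SteadyGlo luminescence gave expression; GF-AFC fluorescence gave viability.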
* marks the source's active call; other numbers are inactive results; i = inactive; ? = inconclusive; nt = not tested or not shown; ! = a repeat was not active; [ ] = remark or other dose. Calls come from the whole dose curve; as a rule, active = well fitted curve in the direction sought with a large enough effect; inconclusive = small, poorly fitted or top-dose-only effect, or another doubt; inactive = no such curve, though single readings can be large; an effect the other way counts as inactive or inconclusive. Potency is the fitted concentration of half-maximal effect.

SMILES | TGFb SMAD3 inh | A549 tox | Nrf2 block | S2 tox | HepG2 viability | ATXN2 expr inh
Cc1ccc(-c2c(C3C4C=CCCC4(C)C(=O)N3Cc3ccccc3)ccc3ccccc23)cc1 (stereo unspecified) | -8% | 1% | ? | nt | 2% | nt
CCOc1cc(/C=C2\CN(CC)C/C(=C\c3ccc(O)c(OCC)c3)C2=O)ccc1O | 5.6µM* | ? | ? | ? | 8.9µM* | ?
O=S(=O)(NCc1ccccc1)c1ccc(S(=O)(=O)NCC2CCCO2)cc1 (stereo unspecified) | 4% | 9% | 2% | i | -5% | -17%
COc1ccc(CCNC(=O)C(NS(=O)(=O)c2cccc3nsnc23)C(C)C)cc1OC (stereo unspecified) | 1% | 0% | 3% | i | 2% | 17%
COc1ccc(OC)c(N(CCN2C(=O)c3ccccc3C2=O)C(=O)CCl)c1 | ? | nt | nt | 1.6µM* | -56% | nt
COc1cc(C2c3cc4c(cc3C(OC3OC5COC(c6cccs6)OC5C(O)C3O)C3COC(=O)C23)OCO4)cc(OC)c1O (stereo unspecified) | 23% | -8% | ? | ? | -17% | 0.32µM*
CCOC(=O)c1[nH]c2ccccc2c1NC(=O)c1ccc(OC(C)C)cc1 | ? | 7% | -8%[9.27 µM] | i | -25% | 7%
COc1ccc(C2CC(=O)c3c([nH]c(C(=O)OC4CCCCCC4)c3C)C2)cc1OC (stereo unspecified) | -21% | -1% | ? | i | 1% | -25%
CCC(=O)OCC(=O)[C@@]1(OC(=O)CC)[C@H](C)C[C@@H]2[C@H]3CCC4=CC(=O)C=C[C@]4(C)[C@]3(Cl)[C@@H](O)C[C@@]21C | nt | nt | nt | i | nt | nt
CCN(CC)CCOc1ncnc2c1oc1ccccc12 | -4% | -1% | 25% | i | -3% | -4%
CCOC(=O)C1CCC(CN(Cc2ccc(OC)cc2)S(=O)(=O)c2ccc(F)c(C(=O)Nc3cc(Cl)ccc3OC)c2)CC1 (stereo unspecified) | -8% | 3% | nt | i | -17% | 11%
O=C1c2cccc3cccc(c23)C(=O)N1CC1CCN(CC(O)COc2ccc3ccccc3c2)CC1 (stereo unspecified) | ? | ? | ? | i | 16µM* | ?
CCC/C(=C1/c2ccccc2C(=O)N1c1ccccc1)c1ccc2c(c1)OCCO2 | ? | -2% | -7% | ? | -1% | -10%
O=C1C=C(N2CCCCC2)c2ccccc2C1=O | 2.8µM* | 18µM* | 9.2µM* | nt | -103% | 30µM*
O=C(CCCN1C(=O)/C(=C/c2ccc3c(c2)OCO3)SC1=S)Nc1cccc(C(=O)O)c1 | 3% | 6% | 10µM* | i | -14% | ?
COc1cc(/C=C/C(C)=O)cc(OC)c1OC | 0% | 1% | -24% | i | 18% | 35%
COCCCNC(=O)C1CCCN(c2ncnc3onc(C)c23)C1 (stereo unspecified) | -17% | 0% | ? | i | -2% | -8%
COc1ccc(-c2nc3c4c(ncn3n2)-c2ccccc2CC42CCCC2)cc1 | 4% | 0% | -9% | i | -12% | -14%
CCN(CC)CCOC(=O)c1ccc(Nc2c3c(nc4ccccc24)CCC3)cc1 | ? | ? | 5% | 20µM* | -39% | ?
O=C1C=C(c2c(O)ccc3ccccc23)c2ccccc2C1=O | 2.8µM* | -10% | -1% | nt | 13µM* | 16µM*
Cc1cnc(NC(=O)c2ccc3c(c2)OCCO3)s1 | -11% | ? | ? | ? | -47% | 2.2µM*
C#CCOCCOCCOCCNc1nc(N2CCN(C(=O)CCCCCCCCCCNC(=O)[C@H](CCCCN)n3cc(CCCC(=O)O)nn3)CC2)nc(N2CCN(C(=O)CCCCCCCCCCNC(=O)[C@H](CCCCN)n3cc(CCCC(=O)O)nn3)CC2)n1 | -11% | -2% | 10% | i | -2% | -30%
COc1cc2c3nnc(-c4ccc(F)cc4)c-3cn(Cc3ccccc3F)c2cc1OC | 84% | -7% | -4% | i | 8.9µM* | 20µM*
O=C1CCCN1c1ccc(S(=O)(=O)N2CCCCC2)cc1[N+](=O)[O-] | -6% | 3% | 28% | i | 6.3µM* | 3%
CCCCn1c(SCC(=O)Nc2nnc(CC)s2)nc2c1c(=O)n(C)c(=O)n2C | -10% | -3% | 8.2µM* | i | -65% | 0%
SMILES | TGFb SMAD3 inh | A549 tox | Nrf2 block | S2 tox | HepG2 viability | ATXN2 expr inh
CCOC(=O)Cn1c(C2CC(=O)N(c3ccc(C)cc3)C2)nc2ccccc21 (stereo unspecified) | -6% | -13% | 21µM* | i | 3% | 9%
Cc1nnc(N/N=C/c2ccc(Br)cc2)n1N | ? | 9% | 6% | i | 16µM* | -29%
COc1ccc(CCNC(=O)c2ccc3c(c2)ncn3-c2ccc(C(C)C)cc2)cc1OC | ? | -15% | nt | ? | -38% | 25µM*
CC(=O)Nc1ccc(S(=O)(=O)NCCSCc2cccc(Cl)c2)cc1 | -27% | 1% | -26% | i | -6% | -2%
CN(C)c1ccc(-c2nc3ccccc3n2C)cc1 | ? | 1% | ? | i | 8.9µM* | ?
O=C1/C(=C/c2ccc([N+](=O)[O-])cc2)C=C(c2ccccc2)N1c1ccc(O)cc1 | 9% | ? | ? | ? | -9% | 20µM*
Cc1ccc(S(=O)(=O)N/N=C/c2c[nH]c3ccccc23)cc1 | ? | 1% | ? | i | -29% | -15%
O=C(NCC1(c2ccccc2)CCCC1)C(=O)NCC1(c2ccccc2)CCCC1 | 6% | 8% | 1% | i | 2% | 3%
CCC(=O)Nc1ccc(C)cc1-c1nc2ccccc2n(CC(=O)c2ccc(C)cc2)c1=O | -3% | 9% | 15% | nt | -2% | nt
CC(=O)Oc1ccc2nonc2c1OC(C)=O | -13% | -18% | -9% | nt | -3% | nt
Cc1ccc(-c2c(C)n3c4c(=O)n(C)c(=O)n(C)c4nc3n2CCCO)cc1 | ? | -13% | 18µM* | 28µM* | -36% | 25µM*
Cc1ccc(NC(=O)c2cc(S(=O)(=O)NCCc3ccccc3)ccc2F)cc1Cl | -1% | -1% | 8% | i | -57% | -10%
Cc1nnc2c(N3CCN(c4ccc(F)cc4)CC3)nc3ccc(C(=O)c4ccccc4)cc3n12 | 0% | 8% | 5% | nt | 0% | nt
CCN(CC(=O)NCc1cccs1)C(=O)/C=C/c1cccc(Cl)c1Cl | ? | -6% | -11% | i | 2% | 3%
c1ccc(Cn2c(-c3ccccc3)c[n+]3c2SCCC3)cc1 | -10% | 1% | 8.2µM* | i | -15% | ?
COc1cc(/C=C2/CCc3ccccc3C2=O)cc(OC)c1OC | -22% | -17% | 15µM* | i | -8% | -22%
CCOC(=O)c1c(C)oc2nc(C)nc(Nc3cc(C)cc(C)c3)c12 | -4% | 3% | 10% | i | -6% | -3%
CC1C/C(=C/c2ccncc2)C(=O)/C(=C/c2ccncc2)C1 (stereo unspecified) | 5.6µM* | ? | ? | ? | 5.6µM* | nt
